According to PubChem BioAssay AID652039 (The Scripps Research Institute Molecular Screening Center, 2013):
The campaign covered roughly 370,000 compounds. About 3,300 (0.89%) were called active.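 The calls were made as follows: active = activation above the mean of all tested compounds plus 3 SD, computed per campaign excluding outliers beyond control limits (cut at about 13% in these data); inactive = the rest.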 The entries come from a sample that favours actives as a whole.

These compounds were tested against Kallikrein-7 (Homo sapiens) (UniProt P49862) (assay: proKLK7 zymogen activators, primary screen, biochemical, fluorescence intensity (AID 652039)). Conditions: purified proKLK7, EDANS-DABCYL substrate fluorescence; at 7 µM; active compounds read high; 100% is mature enzyme control, 0% vehicle.
Sequence of Kallikrein-7 (Homo sapiens) (P49862 whole entry, looked up): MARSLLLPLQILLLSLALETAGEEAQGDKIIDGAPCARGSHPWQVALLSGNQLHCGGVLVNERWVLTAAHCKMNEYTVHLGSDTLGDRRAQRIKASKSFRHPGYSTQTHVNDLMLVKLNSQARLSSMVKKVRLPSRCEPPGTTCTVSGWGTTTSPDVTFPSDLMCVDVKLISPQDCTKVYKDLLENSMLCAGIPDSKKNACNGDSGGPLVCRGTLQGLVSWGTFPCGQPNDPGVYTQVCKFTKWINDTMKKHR
For CCCCCC(=O)Nc1ccc(S(=O)(=O)Nc2ccc(Cl)nn2)cc1, the activation was -0.08% (inactive). With COC(=O)[C@H](C(C)C)N(CCCc1cn(Cc2ccccc2)nn1)S(=O)(=O)c1ccc(F)cc1Br the activation was -0.13% (inactive). For CCOc1ccc(S(=O)(=O)NCCC(=O)NCC2CCCO2)cc1 (centres undefined), the activation was 0.66% (inactive). For CC(C)CNc1cccc2c1S(=O)(=O)N(Cc1cn(Cc3ccccc3C(F)(F)F)nn1)Cc1ccccc1O2, the activation was -7.19% (inactive). With Cc1ccccc1NC(=O)C1CCN(c2ncccn2)CC1 the activation was 0.11% (inactive). For CC1(C)Oc2ccc3ccc(=O)oc3c2/C(=C/NCCO)C1=O, the activation was 0.36% (inactive). With CCN(CC)Cc1c(C(=O)N/N=C/c2cccc(OCc3ccc(F)cc3)c2)nnn1-c1nonc1N the activation was 0.38% (inactive). For O=C(CCCCCN1C(=O)C2C3C=CC(C3)C2C1=O)Nc1ccccn1 (centres undefined), the activation was 0.09% (inactive). CC(C)N1CCCCC(NC(=O)C(C)(C)C)C1=O (centres undefined) was tested, and the activation was -0.28% (inactive). O=C(CSc1nnc(-c2ccccc2)n1Cc1ccco1)Nc1ccccc1-c1ccccc1 was tested, and the activation was 0.13% (inactive). For O=C(NCCC1=CCCCC1)C1CCN(S(=O)(=O)c2ccc(Cl)s2)CC1, the activation was 0.13% (inactive). In the case of Cc1ccc2nc(-c3ccc(CN4CCC(n5cc(-c6ccccc6)[nH]c5=O)CC4)cc3)c(-c3ccccc3)nc2c1, the activation is reported as -16.7% (inactive). COCC(C)OC(=O)c1c(N)n(CCCN2CCOCC2)c2nc3ccccc3nc12 (centres undefined) was tested, and the activation was 16.3% (active). CC(CCN1CCC(C(O)(c2ccccc2)c2ccccc2)CC1)Oc1ccc([N+](=O)[O-])cc1Cl (centres undefined) was tested, and the activation was -0.54% (inactive). With COc1c(N2CCN(C(=S)Nc3ccccc3F)C(C)C2)c(F)cc2c(=O)c(C(=O)O)cn(C3CC3)c12 (centres undefined) the activation was 17.9% (active). In the case of CCOCc1nnc(NC(=O)CCS(=O)(=O)Cc2ccccc2)s1, the activation is reported as 0.26% (inactive). With CC(C)(C)C(=O)N1CCC[C@@]1(CO)C(=O)O the activation was 0.12% (inactive). With Cc1ccc2nc3c(cc(C(=O)NCCc4ccccc4)c(=N)n3CC3CCCO3)c(=O)n2c1 (centres undefined) the activation was 25.4% (active). In the case of Cc1cc(=O)oc2c(C)c(OCC(=O)NCCN3CCOCC3)ccc12, the activation is reported as -0.44% (inactive). With CC(=O)N1CCN(Cc2cc(=O)oc3cc(C)ccc23)CC1 the activation was 0.22% (inactive). In the case of CCOC(=O)C1=C(C)OC(N)=C(C#N)C1c1cncc(-c2ccc(F)cc2)c1 (centres undefined), the activation is reported as 0.49% (inactive). O=C(NCCN1CCN(Cc2ccccc2)CC1)c1cc2c(=O)[nH]c3ccccc3c2s1 was tested, and the activation was -1.14% (inactive). With CC(C)Oc1cc(F)ccc1-c1cc(C(=O)Nc2cccc(Cl)c2)[nH]n1 the activation was -0.65% (inactive). For CCCn1nc2cc(C(=O)NCc3ccccc3)ccc2c1OCC, the activation was 9.49% (inactive). With O=C1NC(c2ccccc2)Oc2ccccc21 (centres undefined) the activation was -2.02% (inactive). CCN(CC(=O)Nc1c(F)cccc1F)C(=O)c1cnc(C)cn1 was tested, and the activation was -0.38% (inactive). In the case of Cc1nc2ccc(C(=O)N3CCN(C(=O)C(C)(C)C)CC3)cc2n1C1CCCC1, the activation is reported as -0.33% (inactive). With Cc1ccc(-n2c(SCC(=O)Nc3cccc4ccccc34)nnc2-c2ccccn2)cc1 the activation was -0.1% (inactive). In the case of CC(=O)N1CCN(S(=O)(=O)c2cccc(C(=O)NC3CCC(C)CC3)c2)CC1 (centres undefined), the activation is reported as -0.34% (inactive). In the case of COc1cc2c(cc1O)C(SC)=NC(C)(C)C2, the activation is reported as -0.65% (inactive). COc1cc2[nH]c(=O)n(CCC(=O)NC3CCN(Cc4ccccc4)CC3)c(=O)c2cc1OC was tested, and the activation was -1.29% (inactive). For C=CCCC(=O)Nc1nc(C)c(-c2csc(Nc3ccc(Cl)cc3)n2)s1, the activation was -1.66% (inactive). In the case of Cc1c(NC(=O)C(C)OC(=O)c2ccccc2O)c(=O)n(-c2ccccc2)n1C (centres undefined), the activation is reported as 1.12% (inactive). For Cc1ccc(S(=O)(=O)N2CCC(C(=O)OCC(=O)N3CC(=O)Nc4ccccc43)CC2)cc1, the activation was 0.15% (inactive). CCCCN(CCCC)CC(O)Cn1c2ccccc2c(=O)c2ccccc21 (centres undefined) was tested, and the activation was 22.1% (active). For O=C(c1c[nH]c2ccccc12)N1CCC(Oc2cccnc2)CC1, the activation was 0.8% (inactive). O=C(Oc1c(-c2ccco2)oc2ccccc2c1=O)c1cccnc1 was tested, and the activation was 18.9% (active). CC(C)N1C(=O)c2ccccc2NC(=O)C1C(=O)NCc1cccs1 (centres undefined) was tested, and the activation was 0% (inactive). Cc1ccccc1N1CCN(C2CCCN(C(=O)c3cn4c(C)cccc4n3)C2)CC1 (centres undefined) was tested, and the activation was 0.45% (inactive). In the case of Cc1cc([N+](=O)[O-])nn1Cc1ccc(F)cc1, the activation is reported as 0.68% (inactive). With COC(=O)C1CN(CCc2ccccc2)CCS(=O)(=O)N1Cc1ccc(F)cc1 (centres undefined) the activation was -0.24% (inactive). In the case of CCN1CCc2c(C#N)c(NCc3ccccc3)nc(NCCO)c2C1, the activation is reported as 14.3% (active). COc1cccc(CSc2nnc(-c3cccnc3)n2Cc2ccccc2)c1 was tested, and the activation was -0.18% (inactive). For O=C(CSc1nnc(COc2ccccc2)n1Cc1ccco1)c1ccc2ccccc2c1, the activation was 0.09% (inactive). In the case of COc1cc(NC(=O)c2ccccc2NS(=O)(=O)c2ccc(Cl)s2)cc(OC)c1, the activation is reported as 0.45% (inactive). In the case of CCN(CC)C(=O)CC[C@H]1CC[C@]2(CCCN(Cc3ccc(Cl)cc3)C2)O1, the activation is reported as 0.06% (inactive). For O=C(O)c1ccc2c3c(cccc13)C(=O)N(OS(=O)(=O)c1ccccc1)C2=O, the activation was 105% (active). For COc1ccc(-c2cc(C(F)(F)F)nc(SCCC(=O)NCc3ccco3)n2)cc1, the activation was -0.49% (inactive). CCOc1ccc(N2C(=O)CC(N(O)c3ccccc3)C2=O)cc1 (centres undefined) was tested, and the activation was 95.9% (active). In the case of Cc1cccc(OCCNC(=O)CSc2ccc(C(F)(F)F)cc2[N+](=O)[O-])c1, the activation is reported as 0.55% (inactive). COC(=O)[C@]12C[C@H](CC(=O)NCc3ccccc3)C(=O)N(Cc3ccccc3)C1=C[C@H](COCc1ccccc1)O[C@@H]2C was tested, and the activation was -0.24% (inactive). With FC(F)(F)Oc1ccc(-c2cn3cccnc3n2)cc1 the activation was 34.6% (active). For COc1nc(N=C(N)N)nc2c(C)cccc12, the activation was 22.7% (active). In the case of Cc1ccc(NC(=S)NNC(=O)CSc2nnc(SCc3ccccc3Cl)s2)cc1, the activation is reported as 0.76% (inactive). For CCC(CO)Nc1cccc2c1S(=O)(=O)N(Cc1cn(Cc3ccccc3C(F)(F)F)nn1)Cc1ccccc1O2 (centres undefined), the activation was 0.4% (inactive). For Nn1c(SCC(=O)Nc2cccc3ccccc23)nnc1-c1cc(-c2ccc(F)cc2)n[nH]1, the activation was 0.42% (inactive). In the case of Nc1nonc1-n1nnc(C(=O)N/N=C/c2cc(Br)ccc2O)c1CSC1=NCCS1, the activation is reported as -0.67% (inactive). In the case of O=C(c1cc(-c2ccco2)nc2ccccc12)N(Cc1nnc(-c2ccc(Cl)cc2)o1)C1CC1, the activation is reported as -60.5% (inactive). For O=S(=O)(c1ccccc1)N1CCC(c2nc3ccccc3o2)CC1, the activation was -0.13% (inactive). In the case of N#Cc1nc(Cc2cccc3ccccc23)oc1NCc1ccc2c(c1)OCO2, the activation is reported as 0.74% (inactive). CCC(=O)OCCCN1C(=O)CCC12CCC(c1ccccc1)CC2 (centres undefined) was tested, and the activation was -0.27% (inactive). For Cc1cc(=O)[nH]c(SCC(=O)Nc2ccc(F)cc2F)n1, the activation was -0.3% (inactive). With COc1ccc(-c2cn3cccnc3n2)cc1 the activation was 73.9% (active). With O=C1CCC2(CCC(c3ccc(Cl)cc3)CC2)N1CCO (centres undefined) the activation was -0.69% (inactive). In the case of Cc1ccc(Cn2cc(CN3[C@@H](CC(C)C)COc4ccc(Cl)cc4S3(=O)=O)nn2)cc1, the activation is reported as 0.91% (inactive). For COc1ccc(-c2cc(C(F)(F)F)nc(S(C)(=O)=O)n2)cc1OC, the activation was 15.4% (active). With C=CCN1C(=O)[C@@H](CC(=O)N2CCN(C(=O)OCC)CC2)[C@]2(C(=O)OCC)CCCCC/C=C/12 the activation was 0.05% (inactive). COC(=O)c1cc(S(=O)(=O)N2CCN(C(=O)C3CCCO3)CC2)cn1C (centres undefined) was tested, and the activation was -0.37% (inactive). In the case of Cc1cc(N2CCN(C)CC2)nc2ccc(NC(=S)N3CCOCC3)cc12, the activation is reported as 7.61% (inactive). C/C=C(/C)C(=O)OC1Cc2c(ccc3ccc(=O)oc23)OC1(C)C (centres undefined) was tested, and the activation was 0.3% (inactive). CNc1cncc(-c2ccc(NS(C)(=O)=O)cc2)n1 was tested, and the activation was 128% (active). For Nc1ccccc1-c1nc2ccncc2[nH]1, the activation was 86.7% (active). For COc1ccccc1CNC(=O)COC(=O)CNS(=O)(=O)c1ccc(NC(C)=O)cc1, the activation was -0.12% (inactive). With COCC(=O)Nc1nnc(COc2ccccc2)s1 the activation was 20.2% (active). For CCc1cc(=O)oc2c(C)c(OCC(=O)NCCN3CCOCC3)ccc12, the activation was 1.04% (inactive). COc1ccc(N2CCN(C(=O)Cn3cnc4sc(C)c(S(=O)(=O)N5CCOCC5)c4c3=O)CC2)cc1 was tested, and the activation was -0.12% (inactive). With COc1ccc(-n2c(SCC(=O)Nc3ccc4cn[nH]c4c3)nnc2-c2cccnc2)cc1 the activation was -0.83% (inactive). With COC(=O)[C@]12C[C@H](CC(=O)N3CCN(C(=O)C4CC4)CC3)C(=O)N(CCC3=CCCCC3)C1=C[C@H](C(C)C)O[C@@H]2C1CC1 the activation was 0.25% (inactive). In the case of Cc1nn(-c2ccccc2)c(C)c1NC(=O)COC(=O)c1cc(Cl)ccc1O, the activation is reported as 24.7% (active). With COc1cc2c(cc1OC)CC1(CCCCC1)N=C2 the activation was 165% (active). For O=C(Nc1cccc(Cl)c1)OC1CC2CC1[C@H]1CCCCN1[C@H]2Cc1ccccc1 (some centres undefined), the activation was -0.47% (inactive). In the case of Cc1cc(=O)oc2c3c(cc(OCC(=O)N[C@H](C(=O)O)c4ccccc4)c12)OC(C)(C)CC3, the activation is reported as 47.5% (active). With O=C(OC12CCCN(C1)/C(=C/c1ccccc1)C2)c1ccco1 (centres undefined) the activation was 0.07% (inactive). In the case of COc1ccc(OC)c(Cc2cnc3nc(N)nc(N)c3c2C)c1, the activation is reported as -0.29% (inactive). With CN(C(=O)C1CCOC1)c1nnc(-c2cccnc2)s1 (centres undefined) the activation was 1.7% (inactive). O=C(CSc1nc2sc3c(c2c(=O)n1-c1ccccc1)CCCC3)NN=Cc1ccc(OCc2ccccc2)cc1 was tested, and the activation was -0.01% (inactive). Oc1ccc2ccc3cccc[n+]3c2c1 was tested, and the activation was 16.2% (active). In the case of C=C(C)C#CC(Cc1ccccc1)NCC1CC1 (centres undefined), the activation is reported as 0.49% (inactive). FC(F)(F)c1cccc(Cn2ccc3ccc(-c4ccc5ccn(Cc6ccccc6)c5c4)cc32)c1 was tested, and the activation was -1.25% (inactive). CCC(C)(C)NC(=O)C(c1ccccn1)N(C(=O)c1csnn1)c1ccccc1 (centres undefined) was tested, and the activation was 0.19% (inactive). For Cc1csc(OCC(=O)Nc2ccc(C)c(C)c2)n1, the activation was 0.44% (inactive). In the case of CC(=O)Nc1ccc(OC[C@@H](O)CN2CCC(C(O)(c3ccccc3)c3ccccc3)CC2)cc1, the activation is reported as 0.22% (inactive). For CCOc1ccc2[nH]c(=O)c(CN(Cc3nnnn3CCc3ccccc3)CC3CCCO3)cc2c1 (centres undefined), the activation was -0.26% (inactive). With CC(C)(C)OC(=O)c1c(N)n(CCCN2CCCC2=O)c2nc3ccccc3nc12 the activation was 62.5% (active). In the case of CS(=O)(=O)N(CC(O)Cn1c2ccccc2c2ccccc21)c1cccc2ccccc12 (centres undefined), the activation is reported as -1.25% (inactive). In the case of NC(N)=Nc1nc2ccc(Br)cc2c(=O)[nH]1, the activation is reported as -0.15% (inactive). With O=C(O)c1cccnc1Sc1ncnc2sc3c(c12)CCC3 the activation was 12.7% (active). O=C(/C=C/[C@H]1O[C@@H](n2cnc3c(NC(=O)c4ccccc4)ncnc32)[C@H](O)[C@@H]1O)NCc1ccccc1 was tested, and the activation was 0.53% (inactive). For CN(C)c1ccc(C2Nc3ccccc3C(=O)N2NS(=O)(=O)c2ccccc2)cc1 (centres undefined), the activation was 4.94% (inactive). In the case of CCOC(=O)[C@]12CCCC=C1N(Cc1ccc(OC)cc1)C(=O)[C@@H]2CC(=O)N1CCOCC1, the activation is reported as -0.23% (inactive). In the case of CCCC[C@H]1C2CC(OC(=O)NCc3ccccc3)C(C2)[C@H]2CCCCN21 (some centres undefined), the activation is reported as 0.07% (inactive). For O=C(C1CCN(S(=O)(=O)c2ccccc2)CC1)N1CCN(C2CCCCC2)CC1, the activation was 0.53% (inactive). With CC(C)=NN1C(=O)c2ccccc2NC1(C)C the activation was 13% (active). With Cc1cc(C)nc(Nc2n[nH]c(-c3ccccc3N)n2)n1 the activation was 6.37% (inactive). With CN(C)CCN1CCN(c2cc(-c3cccc(Cl)c3)nc3ccnn23)CC1 the activation was 18.8% (active). For CC(=O)C[C@@H]1OC[C@H](C)N1S(=O)(=O)c1ccc(C)cc1, the activation was -0.26% (inactive). In the case of CCCCNC(=O)CCn1c(=O)c2ccccc2n(Cc2cc(C)ccc2C)c1=O, the activation is reported as -0.3% (inactive). For O=C1c2ccccc2NC(c2ccccn2)N1NS(=O)(=O)c1ccccc1 (centres undefined), the activation was 10.7% (inactive). Cc1nn(Cc2ccccc2)c(C)c1C(=O)NCCCN1CCCC1=O was tested, and the activation was -0.1% (inactive).
